Assay outcomes (PubChem)
Rows were chosen to be rich in hits. Some 3.1% of all compounds tested hit in one or more screens of this group.
GSIS activator = primary screen for activators of insulin secretion dependent on glucose, INS-1E cells, GLuc reporter luminescence | activation, % at 16.6 µM | 370,000 compounds, 0.61% hits | AID 743287 | INS-1E GLuc reporter insulin secretion, 2-3 h;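 active means lowest replicate activation of at least 40%, so every replicate reaches that level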;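 further: 0% = median of neutral control wells and 100% = median of IBMX positive control wells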
DENV2 CPE = DENV2-induced cell death inhibition; DENV2-infected cells, cytopathic effect rescue, plate reader; CPE inhibition, % at 9.99 µM; 350,000 compounds, 1.7% hits; in the data active means CPE inhibition above about 20%, passing the limit was not always enough; inconclusive means no clear call, values can overlap the other calls; tested in BHK-21 cells;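 further: 0% = median of neutral control wells and 100% = median of positive control wells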
RAD52 anneal inh = blocks human RAD52 DNA annealing; AID 651710; recombinant RAD52 DNA annealing, FRET fluorescence; inhibition, % at 18.7 µM; 360,000 compounds, 0.46% hits; P43351;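 active means every replicate showing at least 50% inhibition; inconclusive means mean inhibition at least 50% but not in every replicate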
MLL AF4-AF9 inh = MLL-AF4/AF9 protein interaction inhibition; AlphaScreen, biotin-AF4 peptide binding to FLAG-AF9; inhibition, % at 10 µM; 350,000 compounds, 0.47% hits;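 active means every replicate reaching a set inhibition limit, whatever the replicate mean, cut at about 25% in these data; inconclusive means mean inhibition reaches that limit but some replicates miss it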;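 further: 0% = plate neutral control median and 100% = total signal loss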
Target sequence (P42568 whole entry, looked up): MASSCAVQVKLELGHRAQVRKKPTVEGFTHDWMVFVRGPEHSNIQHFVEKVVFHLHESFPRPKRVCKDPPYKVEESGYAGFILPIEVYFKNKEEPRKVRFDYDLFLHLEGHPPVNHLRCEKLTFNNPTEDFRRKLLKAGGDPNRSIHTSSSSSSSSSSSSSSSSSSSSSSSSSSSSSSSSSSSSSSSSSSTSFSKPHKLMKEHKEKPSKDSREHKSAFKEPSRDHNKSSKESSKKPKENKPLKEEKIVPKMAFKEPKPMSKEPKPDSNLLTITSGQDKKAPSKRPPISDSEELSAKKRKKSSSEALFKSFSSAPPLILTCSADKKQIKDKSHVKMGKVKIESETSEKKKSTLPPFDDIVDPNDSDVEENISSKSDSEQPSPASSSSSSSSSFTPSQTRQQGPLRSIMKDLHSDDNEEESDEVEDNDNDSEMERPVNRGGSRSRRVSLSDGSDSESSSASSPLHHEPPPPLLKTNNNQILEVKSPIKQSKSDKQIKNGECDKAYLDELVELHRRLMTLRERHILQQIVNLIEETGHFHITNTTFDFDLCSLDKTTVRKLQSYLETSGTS
RAD54 branch = blocks human RAD54 Holliday junction branch migration; FAM/BHQ fluorescence; inhibition, % at 10.4 µM; Q92698; 360,000 compounds, 0.14% hits;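 active means mean normalized replicate activity at least 40 and at least half of replicates scoring 40 or more; inconclusive means only one of the two criteria met; inactive means mean below 40 and under half of replicates reaching 40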;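 further: 0% = median of neutral control wells and 100% = median of positive control wells; inhibitors cause a drop in the FAM fluorescence signal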
dFosB activator = activators of mouse delta FosB homodimer; 340,000 compounds, 0.99% hits; activation, % at 25 µM; P13346; purified delta FosB, TAMRA-CDK5 oligo fluorescence polarization; percent of positive-control signal above neutral wells;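 active means mean activation above about 17%, with every replicate also reaching it, limit read from the data, passing the limit was not always enough; inconclusive means only one of the two conditions met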
Active calls of the source: *; ? = inconclusive; nt = not tested or not shown; ! = not confirmed by another sample.

SMILES | GSIS activator | DENV2 CPE | RAD52 anneal inh | MLL AF4-AF9 inh | RAD54 branch | dFosB activator
O=C(Nc1ccn(CC(=O)N2CCN(c3ccccn3)CC2)c(=O)n1)OCc1ccccc1 | 7 | 119* | -21 | 4 | 1 | -8
C[C@@H]1CN([C@H](C)CO)C(=O)c2cccc(NS(=O)(=O)c3ccc(F)cc3)c2O[C@@H]1CN(C)C(=O)Nc1ccc2c(c1)OCO2 | -2 | 24* | 7 | 5 | -2 | nt
C[C@@H]1CN([C@H](C)CO)C(=O)c2cc(NC(=O)CCCN(C)C)ccc2O[C@@H](C)CCCCO[C@@H]1CN(C)CC1CCCCC1 | 0 | 8 | 1 | -1 | 0 | nt
CO[C@H]1CN(C)C(=O)c2ccc(NC(=O)Nc3cccc(F)c3)cc2OC[C@H](C)N(C(=O)Nc2c(C)noc2C)C[C@@H]1C | -1 | -4 | -3 | 0 | -4 | nt
C[C@@H]1CN([C@H](C)CO)S(=O)(=O)c2ccc(-c3ccc(C#N)cc3)cc2O[C@H]1CN(C)C | 48* | 0 | -1 | 0 | -2 | nt
Fc1ccccc1-c1nc(-c2ccccc2)no1 | nt | nt | nt | nt | -5 | -1
COC(=O)c1ccc(N2CCN(C)CC2)c(NC(=O)c2sc3ccccc3c2Cl)c1 | 3 | -14 | -12 | 26* | 20 | -6
C[C@H](CO)N1C[C@H](C)[C@@H](CN(C)C(=O)C2CCOCC2)Oc2ncc(C3=CCCCC3)cc2C1=O | -4 | 45* | -13 | -1 | -2 | nt
COc1ccc(CN(C)C[C@H]2OCCCC[C@H](C)Oc3ccc(NC(=O)Nc4cccc5ccccc45)cc3C(=O)N([C@@H](C)CO)C[C@@H]2C)cc1 | -24 | -18 | 17 | 5 | -4 | nt
Cc1csc(NC(=O)c2ccc(Br)s2)n1 | 12 | 5 | -53 | 4 | -3 | -9
COc1ccc(CN2C(=O)CCC2(C)c2nnnn2Cc2ccccc2)cc1 (stereo not drawn) | 7 | 85* | 6 | 1 | nt | nt
C[C@@H]1CN([C@@H](C)CO)C(=O)Cc2cc(NC(=O)Nc3ccc4c(c3)OCO4)ccc2O[C@@H]1CN(C)S(=O)(=O)c1ccccc1 | -13 | 0 | -5 | 3 | nt | nt
COc1ccccc1NC(=O)CN1C(=O)COc2ccc(S(=O)(=O)N3CCCCCC3)cc21 | -18 | -6 | -7 | 3 | 0 | -2
C[C@H](CO)N1C[C@H](C)[C@H](CN(C)S(=O)(=O)c2cn(C)cn2)Oc2c(NC(=O)Nc3ccc(F)cc3)cccc2C1=O | -2 | 4 | 8 | -4 | nt | nt
CCc1cnc(N2[C@@H](C#N)[C@H](c3ccc(C4=CCCCC4)cc3)[C@@H]2CO)s1 | -6 | 0 | -5 | 2 | -14 | nt
O=C(Cc1ccccn1)N1CC(=O)N2[C@H](CO)[C@H](c3ccc(C#CC4CC4)cc3)[C@@H]2C1 | -6 | 40* | -10 | -2 | nt | nt
C[C@@H]1CN([C@H](C)CO)C(=O)c2cc(NC(=O)Nc3ccc(C(F)(F)F)cc3)ccc2O[C@H]1CN(C)S(=O)(=O)c1ccccc1 | -26 | 33* | -78 | 0 | -10 | -11
Cc1ccc(-n2ncc3c2CCCC3NC(=O)CCc2c(C)noc2C)cc1C (stereo not drawn) | -11 | 64* | -9 | -1 | 8 | -3
COC(=O)C[C@@H]1CC[C@@H]2[C@@H](COc3ccc(NC(=O)c4cc(F)cc(F)c4)cc3C(=O)N2C)O1 | -6 | 11 | nt | nt | 4 | nt
CCCNC(=O)C[C@@H]1C[C@H]2c3cc(NC(=O)NC4CCCCC4)ccc3O[C@H]2[C@H](CO)O1 | -5 | 7 | 1 | 1 | -5 | nt
Cc1ccccc1NC(=O)c1ccc(S(=O)(=O)N(C)C)cc1 | 17 | 51* | -9 | 5 | -10 | -11
OC(CNc1ccnc2cc(Cl)ccc12)CNC1CCCCC1 (stereo not drawn) | nt | -5 | 45 | 5 | nt | 26*
CN(Cc1ccccc1)C(=O)c1nc[nH]c1C(=O)N1CCN(c2ccccc2)CC1 | 6 | -5 | -6 | nt | -8 | -6
CC(=O)c1cccc(Nc2ncnc3ccc(Br)cc23)c1 | 49* | -4 | -13 | -1 | nt | -35
Cc1cccc(C)c1NC(=S)NC1CCCCC1 | nt | 68* | -12 | -2 | nt | 2
SMILES | GSIS activator | DENV2 CPE | RAD52 anneal inh | MLL AF4-AF9 inh | RAD54 branch | dFosB activator
C[C@@H]1CCCCO[C@@H](CN(C)Cc2ccc(C(=O)O)cc2)[C@@H](C)CN([C@@H](C)CO)C(=O)c2cc(NC(=O)c3ccncc3)ccc2O1 | 18 | -10 | 105* | -3 | 4 | nt
C[C@H]1CN([C@@H](C)CO)C(=O)c2cccc(NC(=O)Nc3ccc(C(F)(F)F)cc3)c2O[C@H]1CN(C)S(=O)(=O)c1ccc(Cl)cc1 | 0 | -3 | 11 | 0 | 1 | nt
Cc1ccccc1S(=O)(=O)N1C[C@H](O)COC[C@H]2O[C@@H](CC(=O)N3CCOCC3)CC[C@@H]21 | 10 | 4 | -5 | -1 | 2 | nt
COc1ccc(CN(C)C[C@@H]2Oc3ccc(N(C)C)cc3CC(=O)N([C@H](C)CO)C[C@H]2C)cc1 | 15 | 7 | -1 | 0 | 2 | nt
CC(=O)N(C)C[C@H]1Oc2cc(-c3cccnc3)ccc2S(=O)(=O)N([C@H](C)CO)C[C@H]1C | 4 | -6 | 10 | -2 | 0 | nt
C[C@@H]1CCCCO[C@@H](CN(C)Cc2ccncc2)[C@@H](C)CN([C@H](C)CO)C(=O)c2cc(NC(=O)c3ccncc3)ccc2O1 | 10 | ? | 8 | -1 | 6 | nt
COc1ccc(S(=O)(=O)N2[C@@H]3CNC[C@H]2C3c2ccc(-c3cccc(C)c3)cc2)cc1 (stereo partly drawn) | 15 | -3 | 65*! | -3 | nt | nt
COCC#Cc1ccc([C@@H]2[C@@H](CO)N3CCCCN(S(=O)(=O)c4ccccc4C)C[C@@H]23)cc1 | -13 | -2 | -25 | -6 | -17 | nt
CO[C@H]1CN(C)C(=O)c2ccc(NC(=O)C3CCC3)cc2OC[C@@H](C)N(Cc2cccnc2)C[C@@H]1C | -9 | 8 | 3 | -1 | 2 | nt
CO[C@@H](CN(C)C(=O)C1CCOCC1)[C@@H](C)CN(C(=O)Nc1ccc(F)cc1)[C@@H](C)CO | -4 | 4 | -10 | -1 | 9 | nt
Cc1ccccc1Cn1ccc(NC(=O)c2cc3nc(-c4ccco4)cc(C(F)(F)F)n3n2)n1 | 66* | nt | nt | nt | -1 | 6
COc1ccc2c3c(n(C)c2c1)[C@H](CO)N(S(C)(=O)=O)CC31CCN(Cc2nccs2)CC1 | 23 | 24* | 0 | -4 | nt | nt
CC(C)N(Cc1ccccc1)C(=O)COC(=O)C1CCN(c2ccc(C(F)(F)F)cn2)CC1 | -21 | ? | -36 | -1 | nt | -17
C[C@@H]1O[C@H](C2CCCC2)CC2=C1C(=O)OC(C)(C)O2 | 60* | 4 | 3 | -2 | nt | nt
COc1ccc(CNC(=O)C[C@H]2CC[C@H]3[C@@H](COc4ccc(NC(=O)C(C)C)cc4C(=O)N3C)O2)cc1 | -3 | nt | nt | -2 | nt | nt
CC[C@H]1c2[nH]c3ccccc3c2C[C@H]2C(=O)N(c3ccc(F)cc3)C(=O)N21 | nt | 57* | -4 | -8 | 2 | -6
COc1ccccc1Cn1c(=S)[nH]c2cc(C(=O)N3CC(C)CC(C)C3)ccc2c1=O (stereo not drawn) | -7 | 22* | -9 | -3 | 2 | nt
